This note sets out measurements from ChEMBL document CHEMBL3988442, “University of Dundee, Small-Polar-MMV Screening Library” (2021).

The target in assay [1] is T1, Aspartate--tRNA(Asp/Asn) ligase (Mycobacterium tuberculosis (strain ATCC 25618 / H37Rv)) (UniProt P9WFW3). Note: in the data most compounds retested in dose-response had high values.
T1 sequence (whole entry): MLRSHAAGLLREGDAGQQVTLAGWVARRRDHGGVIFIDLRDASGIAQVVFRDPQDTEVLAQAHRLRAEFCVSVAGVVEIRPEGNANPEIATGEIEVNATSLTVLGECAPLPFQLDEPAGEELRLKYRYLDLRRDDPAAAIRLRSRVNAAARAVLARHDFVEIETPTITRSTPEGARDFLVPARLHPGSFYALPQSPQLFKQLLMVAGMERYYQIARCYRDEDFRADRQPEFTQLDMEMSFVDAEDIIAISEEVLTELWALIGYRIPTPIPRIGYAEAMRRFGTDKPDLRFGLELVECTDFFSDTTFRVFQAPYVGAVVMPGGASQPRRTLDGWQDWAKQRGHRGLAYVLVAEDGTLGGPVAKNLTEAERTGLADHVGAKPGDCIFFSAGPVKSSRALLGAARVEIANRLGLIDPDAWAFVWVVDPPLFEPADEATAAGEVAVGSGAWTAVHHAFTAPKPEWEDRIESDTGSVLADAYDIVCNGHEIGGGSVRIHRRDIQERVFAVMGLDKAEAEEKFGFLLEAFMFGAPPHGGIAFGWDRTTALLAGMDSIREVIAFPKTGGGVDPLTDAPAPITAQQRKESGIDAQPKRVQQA
The assay is described as follows: Assay for Asp RNA synthetase-1 from Mycobacterium tuberculosis. The format is functional. More on the design: scale not given: direction of the effect not stated beside the values. The following applies: 30 µM.

In assay [2] the target is Shiga toxin 2 (Escherichia coli O157:H7) (UniProt P09385+P09386). The assay is described as follows: E. coli 0.157:H7 Shiga Toxin SOP - stx2 screening assay. Type of assay: functional. Also on record: scale not given: direction of the effect not stated beside the values. The following applies: 30 µM.

For `O=C(NCCN1CCc2ccccc2C1)c1scnc1Cl`, the Percent Effect is 1.6% in assay [1] and -3.31% in assay [2].
As for `CS(=O)(=O)N1Cc2nccn2CC(Cn2ncccc2=O)C1` (stereo not given), the figures for the Percent Effect in assay [1] and in assay [2] were 1.17% and -8.61%, respectively.
As to `CC1=Nc2c(c(=O)[nH]n2C2CCCC2)C(c2cccc(O)c2)S1` (stereo not given), the Percent Effect in assay [1] was 0.174%; in assay [2] it was 10.3%.
Take `O=C(c1ccc2c(c1)OCO2)N1CCN(c2cnccn2)CC1`: the results for the Percent Effect in assay [1] and in assay [2] were -4.12% and -14.6%, respectively.
For `Cc1noc(C2CCN(C(=O)CCNc3ncccn3)CC2)n1` the same measures were 0.856% and -36.4%.
The corresponding values for `O=C(c1ccc2c(c1)OCO2)N1CCC[C@]2(C[C@H](OCC3CC3)CO2)C1` are 1.07% and 5.01%.
The corresponding values for `Cc1ccc(C(=O)N2CCc3c(CNS(C)(=O)=O)cncc3C2)o1` are 9.11% and -21%.
As to `Cc1nn(C)c(C)c1C1COCCN1C(=O)c1cnc(N)c(Cl)c1` (stereo not given), the values for the Percent Effect in assay [1] and in assay [2] were 0.88% and -23.7%, respectively.
The corresponding values for `CCC(C)(C)NC(=O)CN(C)C(c1cccc(F)c1)c1ccccn1` (stereo not given) are -1.18% and 15.1%.
For `Cc1ccc(C(C)N(C)Cc2nc3c(cnn3C)c(=O)[nH]2)cc1` (stereo not given) the same measures were 1.46% and 12.8%.
